Experimental data reported in the supplement of paper PMC11732987, “Enantioselective OTUD7B fragment discovery through chemoproteomics screening and high-throughput optimisation” (Communications Chemistry, 2025).

Tests used:
Assay in all cases: log2 ratio of Biotin-Ahx-Ub-VS probe labelling (fragment/DMSO); higher = less target engagement (more negative = stronger competition), active = hit call of the paper (q ≤ 0.05, log2 ratio ≤ -1)
Settings in all cases: compound concentration: 200 uM; treatment time: 3 h
USP19 = target: T1, USP19 (UniProt O94966)
T1 sequence (whole entry): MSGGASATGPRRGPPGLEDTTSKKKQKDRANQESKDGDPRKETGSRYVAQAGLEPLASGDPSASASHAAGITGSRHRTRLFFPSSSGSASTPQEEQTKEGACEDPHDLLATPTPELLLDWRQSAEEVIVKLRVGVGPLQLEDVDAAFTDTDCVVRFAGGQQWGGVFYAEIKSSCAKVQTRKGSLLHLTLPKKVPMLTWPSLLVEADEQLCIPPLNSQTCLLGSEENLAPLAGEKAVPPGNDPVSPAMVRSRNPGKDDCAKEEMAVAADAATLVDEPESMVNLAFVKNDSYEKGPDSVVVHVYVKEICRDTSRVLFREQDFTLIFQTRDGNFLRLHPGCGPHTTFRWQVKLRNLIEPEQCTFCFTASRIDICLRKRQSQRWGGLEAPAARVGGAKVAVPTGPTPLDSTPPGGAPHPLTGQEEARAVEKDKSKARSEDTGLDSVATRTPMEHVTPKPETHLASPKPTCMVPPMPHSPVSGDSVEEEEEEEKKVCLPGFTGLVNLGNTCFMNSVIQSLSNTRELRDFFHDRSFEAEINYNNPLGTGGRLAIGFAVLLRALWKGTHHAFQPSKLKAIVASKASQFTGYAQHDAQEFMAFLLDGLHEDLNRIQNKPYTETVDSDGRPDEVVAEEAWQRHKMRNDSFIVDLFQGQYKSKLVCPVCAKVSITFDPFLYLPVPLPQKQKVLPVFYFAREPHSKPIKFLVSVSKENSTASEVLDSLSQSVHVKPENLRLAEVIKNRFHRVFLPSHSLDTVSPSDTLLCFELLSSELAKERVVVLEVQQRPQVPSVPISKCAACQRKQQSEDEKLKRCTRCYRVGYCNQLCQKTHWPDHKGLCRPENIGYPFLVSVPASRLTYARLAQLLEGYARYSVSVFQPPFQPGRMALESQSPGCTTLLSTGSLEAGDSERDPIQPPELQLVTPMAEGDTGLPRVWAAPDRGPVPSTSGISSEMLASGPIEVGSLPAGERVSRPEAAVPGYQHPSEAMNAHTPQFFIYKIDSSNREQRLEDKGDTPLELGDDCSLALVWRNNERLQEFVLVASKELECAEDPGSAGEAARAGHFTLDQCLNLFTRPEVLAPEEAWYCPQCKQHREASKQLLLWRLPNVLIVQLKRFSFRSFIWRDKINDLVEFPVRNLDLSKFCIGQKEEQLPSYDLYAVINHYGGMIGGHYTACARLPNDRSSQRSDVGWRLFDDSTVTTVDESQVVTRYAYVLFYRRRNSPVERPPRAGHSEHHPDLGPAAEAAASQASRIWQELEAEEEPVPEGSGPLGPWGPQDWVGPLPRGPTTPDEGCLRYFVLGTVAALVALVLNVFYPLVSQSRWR
Method in brief: (§1)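 Global-median-normalised Spectronaut label-free quantities were compared by unpaired t-test, and values are average log2 ratios of fragment over vehicle. Only proteins with ≥2 unique peptides were used. HEK293T lysate (495 µg per sample) was treated in triplicate with fragment at 200 µM or vehicle for 3 h and then with Biotin-Ahx-Ub-VS at 0.5 µM final for 1 h. Labelled DUBs were then NeutrAvidin-enriched, digested with LysC and trypsin, and run by diaPASEF LC-MS/MS.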

USP22 = target: T2, USP22 (UniProt Q9UPT9)
T2 sequence (whole entry): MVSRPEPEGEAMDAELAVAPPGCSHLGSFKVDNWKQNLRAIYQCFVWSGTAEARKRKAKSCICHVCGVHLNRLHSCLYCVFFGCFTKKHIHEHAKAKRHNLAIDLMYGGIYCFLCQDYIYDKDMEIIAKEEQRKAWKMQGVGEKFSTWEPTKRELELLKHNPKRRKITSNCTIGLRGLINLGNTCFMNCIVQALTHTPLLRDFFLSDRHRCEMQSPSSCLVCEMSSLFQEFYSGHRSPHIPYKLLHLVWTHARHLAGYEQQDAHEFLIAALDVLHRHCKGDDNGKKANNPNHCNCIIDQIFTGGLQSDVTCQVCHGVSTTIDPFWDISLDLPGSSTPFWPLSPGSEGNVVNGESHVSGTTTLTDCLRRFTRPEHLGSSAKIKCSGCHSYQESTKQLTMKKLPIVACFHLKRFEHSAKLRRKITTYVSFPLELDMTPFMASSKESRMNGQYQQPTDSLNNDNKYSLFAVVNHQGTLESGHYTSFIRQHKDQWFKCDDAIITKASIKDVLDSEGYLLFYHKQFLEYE
Method in brief: as §1

USP24 = USP24 (UniProt Q9UPU5)
Sequence of USP24 (Q9UPU5 whole entry): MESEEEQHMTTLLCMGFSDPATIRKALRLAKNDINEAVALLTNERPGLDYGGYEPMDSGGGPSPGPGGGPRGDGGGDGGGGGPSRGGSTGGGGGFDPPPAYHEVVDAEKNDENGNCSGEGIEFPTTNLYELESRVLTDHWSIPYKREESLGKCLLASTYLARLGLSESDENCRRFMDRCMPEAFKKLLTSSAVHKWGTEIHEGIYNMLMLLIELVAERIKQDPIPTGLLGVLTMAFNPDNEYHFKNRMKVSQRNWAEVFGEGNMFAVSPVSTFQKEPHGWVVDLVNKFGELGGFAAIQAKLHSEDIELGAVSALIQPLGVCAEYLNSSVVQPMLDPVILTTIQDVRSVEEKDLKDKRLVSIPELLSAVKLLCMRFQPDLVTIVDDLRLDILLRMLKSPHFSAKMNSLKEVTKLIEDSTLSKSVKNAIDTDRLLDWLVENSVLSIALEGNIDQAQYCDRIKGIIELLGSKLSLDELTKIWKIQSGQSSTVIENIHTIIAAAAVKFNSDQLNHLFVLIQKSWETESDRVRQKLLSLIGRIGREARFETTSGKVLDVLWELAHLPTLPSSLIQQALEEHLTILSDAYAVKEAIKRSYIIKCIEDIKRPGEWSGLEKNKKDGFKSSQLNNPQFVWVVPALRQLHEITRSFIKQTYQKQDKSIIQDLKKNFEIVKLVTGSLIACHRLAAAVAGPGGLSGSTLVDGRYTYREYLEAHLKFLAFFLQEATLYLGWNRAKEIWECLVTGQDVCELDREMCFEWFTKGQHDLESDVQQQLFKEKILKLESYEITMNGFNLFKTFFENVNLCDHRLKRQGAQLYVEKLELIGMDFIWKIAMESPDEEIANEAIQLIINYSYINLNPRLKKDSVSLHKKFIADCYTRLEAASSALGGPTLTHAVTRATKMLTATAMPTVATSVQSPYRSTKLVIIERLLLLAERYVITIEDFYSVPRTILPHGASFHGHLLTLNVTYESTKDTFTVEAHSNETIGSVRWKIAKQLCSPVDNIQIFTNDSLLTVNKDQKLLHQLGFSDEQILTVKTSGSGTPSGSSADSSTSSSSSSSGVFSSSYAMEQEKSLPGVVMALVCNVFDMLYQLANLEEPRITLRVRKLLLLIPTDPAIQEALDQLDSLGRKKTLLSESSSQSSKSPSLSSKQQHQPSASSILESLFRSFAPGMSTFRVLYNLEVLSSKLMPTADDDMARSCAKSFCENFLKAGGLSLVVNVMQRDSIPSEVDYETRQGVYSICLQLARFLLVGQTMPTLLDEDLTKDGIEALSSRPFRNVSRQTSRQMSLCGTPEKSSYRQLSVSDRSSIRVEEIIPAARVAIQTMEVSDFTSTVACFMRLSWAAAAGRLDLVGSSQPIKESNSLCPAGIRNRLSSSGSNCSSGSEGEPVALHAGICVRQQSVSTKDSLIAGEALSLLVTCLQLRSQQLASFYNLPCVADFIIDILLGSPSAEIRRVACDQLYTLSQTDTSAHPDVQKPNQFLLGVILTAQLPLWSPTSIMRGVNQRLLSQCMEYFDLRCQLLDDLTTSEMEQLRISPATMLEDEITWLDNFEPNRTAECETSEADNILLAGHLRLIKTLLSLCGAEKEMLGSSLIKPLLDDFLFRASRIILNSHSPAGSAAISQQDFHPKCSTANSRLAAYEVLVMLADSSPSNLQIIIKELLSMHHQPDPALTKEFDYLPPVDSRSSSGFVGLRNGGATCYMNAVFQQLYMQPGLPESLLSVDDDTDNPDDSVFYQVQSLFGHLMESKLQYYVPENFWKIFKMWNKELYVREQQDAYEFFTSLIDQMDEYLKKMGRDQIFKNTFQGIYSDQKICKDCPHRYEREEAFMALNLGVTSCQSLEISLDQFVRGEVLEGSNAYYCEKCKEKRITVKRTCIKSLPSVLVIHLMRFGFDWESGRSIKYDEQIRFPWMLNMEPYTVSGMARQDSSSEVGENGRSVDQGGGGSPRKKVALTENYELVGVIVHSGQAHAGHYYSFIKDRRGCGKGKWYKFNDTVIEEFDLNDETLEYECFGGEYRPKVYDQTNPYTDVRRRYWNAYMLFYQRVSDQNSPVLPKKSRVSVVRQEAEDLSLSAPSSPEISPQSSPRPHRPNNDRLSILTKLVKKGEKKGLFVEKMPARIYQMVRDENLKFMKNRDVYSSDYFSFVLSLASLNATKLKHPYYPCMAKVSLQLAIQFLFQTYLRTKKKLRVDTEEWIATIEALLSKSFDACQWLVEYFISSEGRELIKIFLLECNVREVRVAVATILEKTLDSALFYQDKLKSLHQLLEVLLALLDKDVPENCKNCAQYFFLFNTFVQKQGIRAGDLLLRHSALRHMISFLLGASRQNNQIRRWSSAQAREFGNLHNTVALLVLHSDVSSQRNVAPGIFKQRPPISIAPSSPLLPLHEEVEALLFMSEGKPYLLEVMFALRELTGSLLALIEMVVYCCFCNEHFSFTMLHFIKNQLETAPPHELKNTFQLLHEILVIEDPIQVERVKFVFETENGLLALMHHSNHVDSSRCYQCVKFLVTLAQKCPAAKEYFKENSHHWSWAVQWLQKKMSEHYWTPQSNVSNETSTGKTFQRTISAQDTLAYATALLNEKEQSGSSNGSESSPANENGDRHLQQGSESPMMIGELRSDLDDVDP
Method in brief: as §1

USP25 = target: T3, USP25 (UniProt Q9UHP3)
T3 sequence (whole entry): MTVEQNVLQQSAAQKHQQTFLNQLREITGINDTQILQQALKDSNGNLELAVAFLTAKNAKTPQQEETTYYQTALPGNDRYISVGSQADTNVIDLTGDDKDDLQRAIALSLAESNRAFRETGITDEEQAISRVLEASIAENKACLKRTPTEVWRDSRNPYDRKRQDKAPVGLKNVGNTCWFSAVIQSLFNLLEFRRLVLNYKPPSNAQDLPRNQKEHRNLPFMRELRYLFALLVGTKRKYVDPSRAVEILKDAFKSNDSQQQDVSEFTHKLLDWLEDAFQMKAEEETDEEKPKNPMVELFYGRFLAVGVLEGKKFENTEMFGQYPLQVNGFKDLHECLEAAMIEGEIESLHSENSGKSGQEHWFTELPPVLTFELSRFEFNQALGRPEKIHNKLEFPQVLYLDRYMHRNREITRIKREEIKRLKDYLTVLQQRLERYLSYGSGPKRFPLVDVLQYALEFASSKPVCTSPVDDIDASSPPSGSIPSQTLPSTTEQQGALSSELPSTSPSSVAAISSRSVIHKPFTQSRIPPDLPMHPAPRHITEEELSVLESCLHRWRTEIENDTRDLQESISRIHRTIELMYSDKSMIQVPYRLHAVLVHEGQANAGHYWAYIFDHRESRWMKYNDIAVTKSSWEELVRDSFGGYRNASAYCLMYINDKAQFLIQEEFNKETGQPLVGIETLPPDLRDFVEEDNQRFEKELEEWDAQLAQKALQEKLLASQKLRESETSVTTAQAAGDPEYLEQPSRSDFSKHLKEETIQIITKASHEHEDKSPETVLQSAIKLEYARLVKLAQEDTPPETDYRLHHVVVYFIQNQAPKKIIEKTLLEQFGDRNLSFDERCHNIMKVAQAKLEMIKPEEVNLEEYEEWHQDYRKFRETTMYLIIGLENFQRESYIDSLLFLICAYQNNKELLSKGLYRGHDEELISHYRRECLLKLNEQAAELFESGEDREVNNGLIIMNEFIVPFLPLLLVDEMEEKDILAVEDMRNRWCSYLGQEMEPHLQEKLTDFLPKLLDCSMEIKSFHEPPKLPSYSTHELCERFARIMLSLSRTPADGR
Method in brief: as §1

USP28 = target: T4, USP28 (UniProt Q96RU2)
T4 sequence (whole entry): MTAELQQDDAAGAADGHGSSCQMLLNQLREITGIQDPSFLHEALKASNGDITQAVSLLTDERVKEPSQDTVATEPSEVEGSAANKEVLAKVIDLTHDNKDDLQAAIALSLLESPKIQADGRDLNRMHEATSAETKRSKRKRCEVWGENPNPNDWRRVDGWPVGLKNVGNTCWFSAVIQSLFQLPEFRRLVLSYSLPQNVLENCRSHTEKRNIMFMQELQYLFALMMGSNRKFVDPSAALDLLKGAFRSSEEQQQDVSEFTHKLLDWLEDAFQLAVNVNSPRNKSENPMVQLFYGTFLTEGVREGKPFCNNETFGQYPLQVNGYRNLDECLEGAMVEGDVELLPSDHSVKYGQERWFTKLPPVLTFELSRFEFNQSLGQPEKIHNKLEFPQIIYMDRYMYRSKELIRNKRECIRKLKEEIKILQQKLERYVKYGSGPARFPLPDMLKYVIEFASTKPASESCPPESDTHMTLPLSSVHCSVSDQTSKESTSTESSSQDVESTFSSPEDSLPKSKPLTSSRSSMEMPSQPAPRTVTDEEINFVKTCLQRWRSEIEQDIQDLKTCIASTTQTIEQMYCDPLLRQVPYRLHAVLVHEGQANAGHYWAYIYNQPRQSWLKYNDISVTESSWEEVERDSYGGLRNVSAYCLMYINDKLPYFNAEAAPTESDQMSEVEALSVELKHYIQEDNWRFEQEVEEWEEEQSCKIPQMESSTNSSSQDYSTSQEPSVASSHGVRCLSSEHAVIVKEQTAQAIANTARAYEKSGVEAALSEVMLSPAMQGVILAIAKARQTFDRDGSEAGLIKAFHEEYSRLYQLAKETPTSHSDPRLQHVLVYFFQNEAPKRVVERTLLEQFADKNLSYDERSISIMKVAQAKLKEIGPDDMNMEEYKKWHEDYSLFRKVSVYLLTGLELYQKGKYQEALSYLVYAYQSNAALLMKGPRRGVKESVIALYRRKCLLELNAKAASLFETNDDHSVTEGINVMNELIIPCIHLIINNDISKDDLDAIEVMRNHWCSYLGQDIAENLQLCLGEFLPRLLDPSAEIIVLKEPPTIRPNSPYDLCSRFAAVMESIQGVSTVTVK
Method in brief: as §1

Measured: log2 ratio of Biotin-Ahx-Ub-VS probe labelling

Cc1ccc(CNC(=O)CCl)nc1C.Cl
inactive: USP19 -0.0635 | USP22 0.00229 | USP24 -0.467 | USP25 -0.436 | USP28 -0.456
